According to PubChem BioAssay (NCI):
This is part of a sample that, as a whole, favours compounds with a hit. Of some 79,000 tested, about 15% had one in any assay. Values without a mark were called inactive. Activity calls are given as the source filed them. Rule as the data show it: active = growth inhibition above about 70%; inactive = the rest.

What was measured:
[1] = NCI Yeast Anticancer Drug Screen. Data for the rad50 strain (AID 155);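 also: 0% = growth of vehicle-only cultures of the same strain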; conditions: S. cerevisiae rad50 strain growth inhibition, hits give high values
Summary of the method: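 Relative growth inhibition (compound vs vehicle) was measured in yeast with a defined repair-gene alteration.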

[2] = NCI Yeast Anticancer Drug Screen. Data for the mec2-1 strain (AID 157); conditions: S. cerevisiae mec2-1 strain, hits give high values
Summary of the method: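 Readout is yeast growth inhibition, normalised to vehicle-treated controls, in the mec2-1 strain exposed to compound.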

[3] = NCI Yeast Anticancer Drug Screen. Data for the sgs1 mgt1 strain (AID 161);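 also: 0% = growth of cultures given vehicle only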; conditions: S. cerevisiae sgs1 mgt1 strain, hits give high values
Summary of the method: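 Growth of a repair-deficient yeast mutant was monitored after compound treatment and expressed as inhibition relative to vehicle-treated cultures.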

[4] = NCI Yeast Anticancer Drug Screen. Data for the cln2 rad14 strain (AID 165);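 also: 0% = growth equal to vehicle treated cultures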; conditions: S. cerevisiae cln2 rad14 strain, hits give high values
Summary of the method: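 Relative to vehicle controls, growth inhibition of compound-treated cln2 rad14 yeast was recorded.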

[5] = NCI Yeast Anticancer Drug Screen. Data for the bub3 strain (AID 167); conditions: S. cerevisiae bub3 mutant strain, hits give high values
Summary of the method: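 Screening used yeast with an engineered genetic alteration affecting cell cycle control. Compound-exposed cultures were compared with vehicle cultures, and reduced growth was taken as inhibition.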

[6] = NCI Yeast Anticancer Drug Screen. Data for the mlh1 rad18 strain (AID 175); conditions: S. cerevisiae mlh1 rad18 strain growth inhibition, hits give high values
Summary of the method: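 Test agents were incubated with a yeast strain of defined genotype (DNA damage repair defect). Inhibition of growth was derived by comparison with vehicle-exposed cultures.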

[7] = at 5.0 µM (retest, dose inferred, filed as 0.5)
[8] = at 50.0 µM (retest, dose inferred, filed as 5.0)

Structure (SMILES) | growth inhibition [1, 7] | growth inhibition [1, 8] | growth inhibition ([1]; at 50.0 µM) | growth inhibition [2, 7] | growth inhibition [2, 8] | growth inhibition ([2]; at 50.0 µM) | growth inhibition [3, 7] | growth inhibition [3, 8] | growth inhibition ([3]; at 50.0 µM) | growth inhibition [4, 7] [%] | growth inhibition [4, 8] | growth inhibition ([4]; at 50.0 µM) | growth inhibition [5, 7] | growth inhibition [5, 8] | growth inhibition ([5]; at 50.0 µM) | growth inhibition [6, 7] | growth inhibition [6, 8] | growth inhibition ([6]; at 50.0 µM)
O=c1cc(N=Nc2ccc(Cl)c(Cl)c2)[nH]c(=O)[nH]1 | 37% | 95% (active) | 85.8% (active) | 25% | 97% (active) | 86.6% (active) | 54% | 97% (active) | 88.7% (active) | 32 | 97% (active) | 89.5% (active) | 73% (active) | 97% (active) | 86.8% (active) | 41% | 96% (active) | 82% (active)
C=CS(=O)(=O)Cc1ccc(Cl)cc1 | -126% | 91% (active) | 98.6% (active) | -31% | 91% (active) | 97.2% (active) | -33% | 91% (active) | 94.2% (active) | -42 | 84% (active) | 93.9% (active) | -48% | 94% (active) | 97% (active) | -108% | 95% (active) | 97.4% (active)
COc1ccc(S(=O)(=O)O)cc1-n1nc(C(=O)Nc2ccccc2)n[n+]1-c1cc(S(=O)(=O)[O-])ccc1OC | 2% | 9% | 19.1% | 1% | 3% | 39.8% | 10% | 4% | 22% | 0 | 2% | 0.4% | -3% | 2% | -10.6% | 1% | -61% | 63.9%
Oc1ccc2oc3ccccc3c2c1 | 9% | 94% (active) | 94.5% (active) | 0% | 87% (active) | 76% (active) | 0% | 82% (active) | 84.3% (active) | -3 | 46% | 75.5% (active) | 0% | 92% (active) | 88.4% (active) | 3% | 94% (active) | 94.5% (active)
Cc1nc2ccc(NCCN(C)C)c3c(=O)c4cc(O)ccc4n1c23 | 25% | 63% | -20.4% | -3% | 12% | 20.4% | -4% | 16% | -4.45% | 3 | 16% | 11.2% | 13% | 13% | 1.4% | -3% | 20% | 61.4%
O=c1c(Cl)cc2nc3ccccc3sc-2c1Cl | 21% | 72% (active) | 84% (active) | 42% | 84% (active) | 6.5% | 33% | 79% (active) | 83.8% (active) | 1 | 54% | -0.05% | 38% | 85% (active) | 80.5% (active) | 55% | 87% (active) | 83% (active)
COc1ccc2c(c1)S(=O)(=O)C(c1ccccc1)=CC2=O | 81% (active) | 99% (active) | 99.5% (active) | 87% (active) | 99% (active) | 99.5% (active) | 91% (active) | 99% (active) | 99.2% (active) | 66 | 99% (active) | 97.5% (active) | 87% (active) | 98% (active) | 99.5% (active) | 95% (active) | 98% (active) | 99% (active)
Cc1c(-c2ccccc2)sc(/N=C/c2cc(Br)cc(Br)c2O)c1C#N | -17% | 63% | 5.9% | 10% | 34% | 25.3% | 15% | 84% (active) | 29% | 11 | 12% | 10.8% | 5% | 75% (active) | 19.2% | 10% | 60% | 62.9%
[O-]/[N+](O)=C\c1ccccn1 | -2% | -13% | 5.75% | 2% | -8% | 6.55% | -5% | -9% | -0.75% | -2 | -10% | -57.6% | 1% | 0% | -8.4% | 0% | -10% | 37.1%
